Tau fibril FP: inhibitors of human tau fibril formation. P10636. K18 P301L tau heparin fibrillization, Alexa594 FP, 6 h. Potency, µM (doses to about 57.7 µM), inactives show at the top dose activity, negative = inhibition, actives largely listed as inhibitors. 280,000 compounds, 0.39% hits; further: potency means the concentration at half of the fitted maximal effect; nearly all actives have a fitted effect of over 55% in size
Target sequence (P10636 561-689 P618L limits assumed): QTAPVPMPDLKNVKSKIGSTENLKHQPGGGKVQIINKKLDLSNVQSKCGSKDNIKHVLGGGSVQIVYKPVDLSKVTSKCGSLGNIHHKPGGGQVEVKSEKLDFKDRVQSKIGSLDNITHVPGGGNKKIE
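Compound effects on tau fibrillization are measured by Alexa 594 fluorescence polarization (ex 555, em 632 nm). K18 P301L tau is used at 15 uM with 0.24 uM labeled tracer, and 20 uM heparin induces aggregation over 6 hr at 37 C.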
FBPA coupling cs: counter-screen for Giardia aldolase inhibitors: coupling enzyme system | coupling enzyme system counterscreen, AmpLite Red fluorescence | activity change, negative = inhibition, % at 58.2 µM, hits read low | 290,000 compounds, 0.67% hits; in the data active means activity change below about -30%
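Coupling enzymes only (glyceraldehyde-3-phosphate) + compound, at 57.5 uM final, 10 min RT; add substrate/coupling/AmpLite Red mix, 20 min RT; fluorescence ex 525/em 598 nm. Actives flag coupling-system interference.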
Tau fibril ThT: inhibitors of human tau fibril formation, thioflavin T binding | 270,000 compounds, 2.1% hits | recombinant tau K18 P301L, heparin-induced fibrillization, ThT fluorescence | P10636 | AID 1460 | Potency, µM (top dose mostly 57.4 µM), for inactives: at the top dose activity, negative = inhibition, most hits filed as inhibitors; further: potency means the concentration at half of the fitted maximal effect; nearly all actives have a fitted effect of over 55% in size
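Tau K18 P301L fragment (15 uM unlabeled plus 0.24 uM Alexa 594-labeled) in 100 mM sodium acetate pH 7 with compound, fibrillization induced by 20 uM heparin for 6 hr at 37 C. Thioflavin T (30 uM) added, fluorescence read after 1 hr (ex 450, em 510 nm).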
Tau fluor counter: counter-screen for tau fibril formation inhibitors; tau K18 P301L Alexa594 fluorescence, heparin fibrillization; Potency, µM (series often up to 57.7 µM), for the others: top-dose activity change, negative = decrease; 280,000 compounds, 0.93% hits; further: potency means the concentration at half of the fitted maximal effect; nearly all actives have a fitted effect of over 55% in size
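Human tau K18 P301L (15 uM unlabeled, 0.24 uM Alexa 594-labeled) in 100 mM sodium acetate pH 7 with 20 uM heparin, 6 hr at 37 C. ThT 30 uM added, 1 hr ambient; Alexa 594 FP and total fluorescence read at 555/632 nm.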
Sfp PPTase inh: Sfp phosphopantetheinyl transferase inhibition; Q9F4F7; Biochemical Sfp PPTase activity, qHTS; Potency, µM, inactives show largest response in the series, negative = inhibition, most hits filed as inhibitors; 310,000 compounds, 3.5% hits;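 further: the enzyme is Sfp with the accession as filed and its product quenches rhodamine fluorescence; potency means the concentration at half of the fitted maximal effect; 0% = enzyme reaction without inhibitor and -100% = no enzyme wells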
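Sfp 15 nM + cpd, 15 min RT; start w/ rhodamine-CoA 5 uM, BHQ-2-YbbR 12.5 uM (final); 50 mM Hepes pH 7.6, 10 mM MgCl2, 0.01% NP-40, 0.01% BSA; read 525/598 nm at 0 and 30 min.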
G9a inh: blocks human histone lysine methyltransferase G9a; Q96KQ7; G9a H3K9 monomethylation, AlphaScreen, 2 h; Potency, µM (titrated, usually from 102 µM), for the others: at the highest dose activity, negative = inhibition, usual class: inhibitors; 350,000 compounds, 8.8% hits; AID 504332; further: potency means the concentration at half of the fitted maximal effect; nearly all actives have a fitted effect of over 75% in size
Target sequence (Q96KQ7 913-1193 limits assumed): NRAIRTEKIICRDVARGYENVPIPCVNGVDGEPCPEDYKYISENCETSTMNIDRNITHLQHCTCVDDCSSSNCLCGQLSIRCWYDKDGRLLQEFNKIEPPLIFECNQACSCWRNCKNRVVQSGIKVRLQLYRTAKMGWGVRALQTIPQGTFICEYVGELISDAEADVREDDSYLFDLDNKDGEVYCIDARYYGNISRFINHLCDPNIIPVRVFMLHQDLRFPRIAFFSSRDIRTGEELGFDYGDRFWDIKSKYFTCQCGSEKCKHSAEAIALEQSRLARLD
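Using a bead-based AlphaScreen, monomethylated H3K9 product from 2 h room-temperature reactions (G9a 20 nM, peptide 500 nM, SAM 20 uM) was detected with 0.5 ug/mL rabbit anti-H3K9me1 antibody.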
An asterisk follows results filed as active; ? = inconclusive; nt = no result given; [ ] = remark or other dose. A selection: hits, their analogues and other compounds. The true share with any hit is near 11%. Unless noted, the call rests on the fitted dose curve; in most records, active means well fitted curve in the direction sought with a large enough effect; inconclusive means small, poorly fitted or top-dose-only effect, or another doubt; inactive means no such curve, though single readings can be large; an effect the other way counts as inactive or inconclusive. Unless noted, on the % scale 0 is the no-effect control and ±100 the full control effect.

SMILES	Tau fibril FP	FBPA coupling cs	Tau fibril ThT	Tau fluor counter	Sfp PPTase inh	G9a inh
Brc1ccc(-c2ccc(/C=N/Nc3nncc(-c4ccccc4)n3)o2)cc1	10.8%	3.8	2µM*	-16.1%	4.9%	31.2%[59 µM]
CC(=O)Nc1ccc(NC(=O)C2CC(=O)N(Cc3ccccc3)C2)cc1 (centres undefined)	-9.2%	5.8	-6.0%	-5.4%	15.6%	31.3%[59 µM]
CC(=O)c1sc(NC(=O)c2ccc(Cn3cc(Br)cn3)o2)nc1C	-4.5%	13.5	-11.1%	-11.5%	11.8%	44.7µM*
CC(C)CCN(Cc1ccco1)C(=O)c1cc2c(s1)-c1ccccc1OC2	1.2%	nt	-15.1%	-12.8%	nt	134.3%[59 µM]
Cc1ccc(NC(=O)C2CCCN(S(=O)(=O)c3cccc4cccnc34)C2)c(C)c1 (centres undefined)	-5.7%	nt	-5.6%	-15.9%	nt	8.5%[59 µM]
COc1cc2ccccc2nn1	2.8%	3.7	-3.0%	-5.6%	16.2%	29.1%[59 µM]
CCN(C(=O)c1ccnn1C)c1ccccc1	9.7%	0.2	-4.8%	-3.0%	-0.1%	?
CCNC(=O)/C(C#N)=C/c1c(N(Cc2ccccc2)Cc2ccccc2)nc2ccccn2c1=O	0.4%	0.7	?	-13.8%	-16.1%	-1.3%[59 µM]
CC(=O)N1CCN(CC(=O)c2ccc(Br)cc2)CC1	2.7%	3.6	-14.7%	8.2%	-4.0%	2µM*
CCCCCCCCCCC/C=C\C/C=C\CCCC(=O)O	-0.8%	-2.7	-6.3%	1.8%	7.0%	9.4%[59 µM]
CC(=O)N1CCCc2cc(S(=O)(=O)Nc3ccc4c(c3)OCO4)ccc21	3.4%	2.0	-17.5%	-20.5%	-6.0%	50.1µM*
Nc1ccc2nc(CCCCc3nc4ccccc4[nH]3)[nH]c2c1	nt	-7.7	nt	nt	-6.2%	35.5µM*
N/C(=N\OS(=O)(=O)c1ccc(Cl)cc1)c1ccncc1	-11.5%	-0.1	?	-9.4%	9.9%	2.51µM*
Cc1c(Cl)cccc1NC(=O)C(C)n1nnc2sc3c(c2c1=O)CCCC3 (centres undefined)	-1.3%	nt	-2.4%	-6.4%	nt	-0.4%[59 µM]
Cc1cc(C)c(C)c(OCCOCCN2CCN(C)CC2)c1	-4.5%	2.4	8.9%	5.2%	1.2%	?
CCn1ncc([N+](=O)[O-])c1C(=O)N1CCc2ccccc2C1	nt	-0.6	nt	nt	8.3%	-12.0%
Cc1ccccc1C(=O)NNC(=S)NC(=O)c1ccccc1	8.7%	3.7	-4.0%	-3.2%	-34.5%	3.98µM*
COc1ccccc1NS(=O)(=O)c1cc(NC(=O)c2cccs2)ccc1N1CCCC1	-3.9%	-0.1	?	?	20µM*	1.58µM*
Cc1cccc(OCC(=O)Nc2ccccc2N2CCCCC2)c1	-9.2%	1.8	?	-7.4%	1.0%	54.2%[59 µM]
O=[N+]([O-])c1cc(Cl)ccc1Nc1ccccc1	nt	-0.9	nt	nt	1.7%	11.2µM*
Cc1cc(Cl)ccc1OCc1cc(=O)n2c3c(sc2n1)CCCC3	0.1%	nt	-5.5%	2.7%	nt	2.0%[59 µM]
c1ccc(-c2nnc3sc(-c4csc5c4CCCC5)nn23)cc1	?	-1.3	?	-19.8%	6.31µM*	5.01µM*
O=C(NCCc1ccccc1)c1ccc(CSc2nc3ccncc3n2Cc2cccc(F)c2)cc1	0.7%	nt	-2.9%	-27.1%	nt	?
CC(=O)NNC(=S)Nc1cccc(F)c1	11.0%	3.6	-4.5%	-4.0%	5.0%	12.6µM*
COc1ccc(-c2csc(N(CCCN(C)C)C(=O)c3ccc(C(C)(C)C)cc3)n2)cc1	nt	1.1	nt	nt	2.0%	?
CC(=O)OCC1=C(C(=O)O)N2C(=O)C(NC(=O)CCn3nc(C(F)(F)F)c(Br)c3C3CC3)C2SC1 (centres undefined)	?	1.2	?	-10.1%	-3.3%	39.8µM*
